The values below come from PubChem BioAssay.

A number with no mark means an inactive call. Activity calls are given as the source filed them.

The target of this test is Luciferin 4-monooxygenase (Photinus pyralis) (UniProt P08659). The test can be described thus: inhibition of purified Photinus pyralis luciferase – biochemical, luminescence, purified enzyme, 2006 set, primary screen (AID 1141).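 Further: cell-free assay with purified firefly luciferase at 100 ng per well in PBS; test concentration not given here.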 The note with it: purified firefly luciferase, SteadyGlo luminescence, 30 min; higher = more signal, called active from +8 up or from −8 down.
Luciferin 4-monooxygenase (Photinus pyralis), sequence (P08659 whole entry, looked up): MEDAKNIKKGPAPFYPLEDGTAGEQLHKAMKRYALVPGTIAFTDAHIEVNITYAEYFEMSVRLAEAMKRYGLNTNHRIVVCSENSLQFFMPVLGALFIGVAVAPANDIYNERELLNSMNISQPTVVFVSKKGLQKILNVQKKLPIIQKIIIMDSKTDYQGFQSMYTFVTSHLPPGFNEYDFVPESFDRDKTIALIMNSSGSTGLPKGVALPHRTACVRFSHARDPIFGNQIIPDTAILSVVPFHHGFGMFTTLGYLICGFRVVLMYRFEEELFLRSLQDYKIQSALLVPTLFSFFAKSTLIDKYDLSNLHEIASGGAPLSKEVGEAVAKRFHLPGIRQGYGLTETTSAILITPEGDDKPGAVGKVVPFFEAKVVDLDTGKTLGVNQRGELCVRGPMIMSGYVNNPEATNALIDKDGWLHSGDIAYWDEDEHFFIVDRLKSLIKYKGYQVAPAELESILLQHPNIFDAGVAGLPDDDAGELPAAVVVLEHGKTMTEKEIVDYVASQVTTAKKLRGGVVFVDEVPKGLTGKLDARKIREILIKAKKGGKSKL
Turning to `COc1ccc([C@H]2OC[C@@H]3C[C@@H](Cc4ccccc4)C(=O)N32)cc1`, the z-score was 0.0077.
Take `COCCCNC(=O)[C@@H]1c2ccccc2C(=O)N(Cc2ccccc2Cl)[C@H]1c1ccc(CO)cc1`: the z-score was -1.27.
Turning to `O=C1C2C=CC(C(O)c3cccc4ccccc34)N(Nc3ccccc3F)C2C(=O)N1c1ccccc1` (stereo not given), the z-score was 1.24.
The figure for `COC(=O)[C@@]1(CCS(=O)(=O)c2ccccc2)N=C(c2ccc(OCCCO)cc2)O[C@H]1c1ccccc1CN=[N+]=[N-]` is -0.282; for `C=C[C@H](OC)[C@@H](OC(=O)Nc1ccc(OC)cc1)c1ccc(O)c(F)c1` it is -6.53.
Turning to `C=CCC(OC(C)=O)[C@@H]1[C@@H](N(Cc2ccc(-c3ccccc3)cc2)C(=O)c2cccc3ccccc23)c2cc(OCCCO)ccc2N1C(=O)c1ccc(-c2ccccc2)cc1` (stereo not given in full), the z-score is -0.52.
For the compound `C=CCOC(=O)[C@H]1[C@@H]2C(=O)O[C@@H](c3ccccc3)[C@@H](c3ccccc3)N2[C@@H](c2ccc(OCCOC(=O)[C@H]3C[C@H]4C(=O)N[C@@H](CCCC[N+](C)(C)C)C(=O)N4[C@H]3c3ccc(O)cc3)cc2)[C@]12C(=O)Nc1ccc(I)cc12`, the z-score is -0.666.
On to `COC(=O)[C@@]1(Cc2ccc(OC)cc2)[C@@H]2C(=CC(=O)[C@H]2CC(=O)C(=O)N2CCCC2)CN1C(=O)c1ccccc1`, for which the z-score was 0.826.
Regarding `C[C@H]1NC(=O)[C@@]23C(=O)N[C@@H](Cc4ccccc4)C2[C@H](C)[C@@]2(C)O[C@H]2C3/C=C/C/C=C\CNC(=O)[C@@H]2CCCN2C1=O` (stereo not given in full), the z-score is 0.193.
For the compound `O=C(OCc1ccccc1)C1=CCC2c3[nH]c4ccccc4c3C(=O)C1N2S(=O)(=O)c1ccccc1[N+](=O)[O-]` (stereo not given), the z-score was 0.895.
Consider `COC(=O)[C@@]1(Cc2ccc(OC)cc2)[C@H]2c3cc(C(=O)N4CCCC4)n(Cc4ccc(C)c(F)c4F)c3C[C@H]2CN1C(=O)c1ccccc1`, for which the z-score was 1.44.
The figure for `C=CCOC(=O)[C@H]1[C@@H]2C(=O)O[C@@H](c3ccccc3)[C@@H](c3ccccc3)N2[C@@H](c2ccc(OCCOC(=O)[C@H]3C[C@H]4C(=O)N[C@@H](CCCCNC(C)=O)C(=O)N4[C@H]3c3cccc(OCCO)c3)cc2)[C@]12C(=O)Nc1ccccc12` is -0.487; for `CC(C)c1ccc(NN2C(C(O)c3ccc(B(O)O)cc3)C=CC3C(=O)N(c4ccccc4)C(=O)C32)cc1` (stereo not given) it is -6.16.
In the case of `CCCC=C(CCC)[C@@H](NC(=O)c1cccs1)c1ccc(C(F)(F)F)cc1`, the z-score is -2.34.
The figure for `COc1ccc(C#Cc2ccc3c(c2)[C@]2(C(=O)N3)[C@H](C(=O)Nc3nc4ccccc4s3)[C@H]3C(=O)O[C@H](c4ccccc4)[C@H](c4ccccc4)N3[C@@H]2c2ccc(O)cc2)cc1` is 0.0616; for `CCCCCCc1nc(-c2cc(C)c(OC)c(C)c2)cc2c1[Si](C(C)C)(C(C)C)OC2` it is 1; for `COCCOC(=O)N1C(=O)[C@@]2(c3cc(C#Cc4ccc(OC)cc4)ccc31)[C@H](c1ccccc1OCCO)N1[C@H](c3ccccc3)[C@H](c3ccccc3)OC(=O)[C@H]1[C@@H]2C(=O)NC[C@H](O)c1ccccc1` it is 0.385.
The value for `COC(=O)C(CC#Cc1ccc2c(c1)[C@]1(C(=O)N2)[C@H](c2ccc(OCCO)cc2)N2[C@H](c3ccccc3)[C@H](c3ccccc3)OC(=O)[C@H]2[C@@H]1C(=O)N1CCc2cc(OC)c(OC)cc2C1)C(=O)OC` was -0.465; that for `COCCOC(=O)N1C(=O)[C@@]2(c3cc(C#CCC(C(=O)OC)C(=O)OC)ccc31)[C@H](c1ccccc1OCCO)N1[C@H](c3ccccc3)[C@H](c3ccccc3)OC(=O)[C@H]1[C@@H]2C(=O)N1CCN(c2ncccn2)CC1` was 0.505; that for `O=C(c1ccccc1)N1C(=O)[C@]2(COC(c3ccc(OCCCO)cc3)=N2)Cc2ccccc21` was -1.19.
The figure for `COc1ccc([Si](C)(C)[C@@H]2[C@@H](CCO)O[C@]3(C(=O)N(Cc4ccc(N(C=O)c5ccccc5)cc4)c4ccccc43)[C@H]2C)cc1` is 0.0379.
On to `O=C1c2ccccc2[C@](Cc2ccccc2I)(C(=O)NCC(F)(F)F)[C@H](c2ccc(CO)cc2)N1Cc1ccccc1Cl`, for which the z-score was 0.406.
As to `COCCOC(=O)N1C(=O)[C@@]2(c3cc(C#CCCO)ccc31)[C@H](C(N)=O)[C@H]1C(=O)O[C@H](c3ccccc3)[C@H](c3ccccc3)N1[C@@H]2c1ccc(O)cc1`, the z-score was -0.381.
On to `C=C(CCCC)/C(=C/C[C@@H](OC(=O)c1ccncc1)c1ccc(OCCO)cc1)c1cc(C(=O)OC)ccc1OC`, for which the z-score was -0.551.
`C=CCN1C(=O)[C@]2(O[C@H](CCn3cc([C@H](O)c4ccccc4)nn3)[C@@H]([Si](C)(C)c3ccc(OC)cc3)[C@@H]2C)c2ccccc21`: the z-score was 0.184.
Turning to `[N-]=[N+]=NCc1ccccc1[C@@H]1OC(c2ccc(OCCCO)cc2)=N[C@]1(Cc1ccccc1)C(=O)NCC(O)CO` (stereo not given in full), the z-score is -0.0075.
Take `COc1cc2c(cc1OC)CN(C(=O)[C@H]1[C@@H]3C(=O)O[C@@H](c4ccccc4)[C@@H](c4ccccc4)N3[C@@H](c3ccc(O)cc3)[C@]13C(=O)Nc1ccc(C#CCCO)cc13)CC2`: the z-score is 1.1.
Take `C=CCNC(=O)[C@@H]1[C@H]2C(=O)O[C@H](c3ccccc3)[C@H](c3ccccc3)N2[C@H](c2ccccc2OCCO)[C@@]12C(=O)N(C(=O)OCCOC)c1ccccc12`: the z-score was -0.549.
With `CC1(C)[C@@H]2CC(C(O)C3C=CC4C(=O)N(c5ccccc5)C(=O)C4N3Nc3ccc([N+](=O)[O-])cc3)=C[C@H]1C2` (stereo not given in full), the z-score was 0.285.
The value for `C=CCNC(=O)[C@H]1[C@@H]2C(=O)O[C@@H](c3ccccc3)[C@@H](c3ccccc3)N2[C@@H](c2ccccc2OCCO)[C@]12C(=O)Nc1ccc(C#CCC(C(=O)OC)C(=O)OC)cc12` was 0.62; that for `O=C1C2C=CC(C(O)c3cc(C(F)(F)F)cc(C(F)(F)F)c3)N(n3cnnc3)C2C(=O)N1Cc1ccccc1` (stereo not given) was 1.46.
For the compound `COc1cc(NN2C(C(O)c3ccco3)C=CC3C(=O)N(c4ccccc4)C(=O)C32)cc(OC)c1OC` (stereo not given), the z-score is -2.51.
As to `CN(C)CCCCCCNC(=O)[C@@H]1C[C@@H]2C(=O)N[C@@H](Cc3ccccc3)C(=O)N2[C@@H]1c1ccc(O)cc1`, the z-score is 0.205.
On to `CC(C)NC(=O)[C@@]1(c2ccc([N+](=O)[O-])cc2)CC(=O)N(C2CCCCC2)[C@@H]1c1ccc(CO)cc1I`, for which the z-score is -1.11.
Take `C=CC[C@]1(C(=O)NCc2ccccc2)N=C(c2ccc(OCCCO)cc2)O[C@H]1c1ccccc1N=[N+]=[N-]`: the z-score is -8.88 (active).
